A number with no mark means an inactive call. Results filed as inconclusive are left out. Where a call stands in place of a potency, no number is given. Calls of active or inactive are those of the source. Unless noted, the call rests on the fitted dose curve; in most records, active means well fitted curve in the direction sought with a large enough effect in the repeat runs; inconclusive means weak or mixed curves; inactive means no such curve, though single readings can be large; an effect the other way counts as inactive or inconclusive.
Tests used:
[1] = qHTS assay to identify small molecule agonists of the TGF-beta/Smad signaling pathway - cell viability counter screen (AID 1346829); further: top concentration of the series differs between compounds; nearly all actives have a fitted effect of over 45% in size
Outline: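 HEK 293T SBE-bla line, 5 hr compound exposure at 37 C, multiplexed CellTiter-Glo viability read by luminescence.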

[2] = qHTS assay to identify small molecule agonists of the TGF-beta/Smad signaling pathway (AID 1346859; active means well fitted activation curve with a large enough effect in the signal ratio in the repeat runs, not every such curve was filed as active; the % refers to the signal ratio; further: series mostly up to about 77 µM)
Outline: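 SBE-bla HEK293T cells plated overnight, then compound exposure for 5 h at 37 C. Beta-lactamase reporter read with LiveBLAzer B/G FRET substrate after 2 h at room temperature, fluorescence at 405 nm excitation, 460/530 nm emission.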

[3] = target: Thyrotropin-releasing hormone receptor (Homo sapiens) (UniProt P34981); test: qHTS assay to identify small molecule agonists of the thyrotropin-releasing hormone receptor (TRHR) signaling pathway (AID 1346891; calls by dose curve; further: series mostly up to about 58 µM)
Outline: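 HEK293 cells expressing TRHR plated 18 h at 37 C/5% CO2, calcium dye-loaded 2 h at 37 C, then compound added (agonist mode); kinetic calcium fluorescence read 3 min at 1 s intervals; 15 concentrations in triplicate.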

[4] = Human pregnane X receptor (PXR) small molecule agonists, qHTS cell viability counter screen (AID 1346977); further: nearly all actives have a fitted effect of over 50% in size
Outline: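 PXR-Luc HepG2 cells (2,000/well, 5% charcoal-stripped FBS) preincubated 5 hr, then exposed to compounds 24 hr at 37 C. Viability read in the same wells by CellTiter-Fluor fluorescence, reagent added at 23 hr, 1 hr incubation.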

[5] = Caspase-3/7 induction in HepG2 cells by small molecules, qHTS assay (AID 1346978); further: nearly all actives have a fitted effect of over 15% in size
Outline: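 Caspase-3/7 induction was measured by Caspase-Glo 3/7 luminescence (30 min, room temperature) after a 17 hr compound exposure of wild-type HepG2 cells seeded at 2,000 per well and pre-incubated 5 hr.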

[6] = Caspase-3/7 induction in CHO-K1 cells by small molecules, qHTS assay (AID 1346980); further: nearly all actives have a fitted effect of over 15% in size
Outline: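 Luminescent Caspase-Glo 3/7 read (30min, room temperature) quantified apoptosis induction. Cells were wild-type CHO-K1, treated with compound for 17hr at 37 C and 5% CO2.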

[7] = Caspase-3/7 induction in HepG2 cells by small molecules, qHTS cell viability counter screen (AID 1346981); further: series mostly up to about 92 µM; nearly all actives have a fitted effect of over 30% in size
Outline: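 Steps: seed 2,000 HepG2 cells per well; incubate 5 hr at 37 C; pin-add compounds in DMSO; incubate 16 hr; add CellTiter-Fluor; after 1 hr at 37 C and 5% CO2, read fluorescence.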

[8] = target: Nuclear receptor subfamily 1 group I member 2 (Homo sapiens) (UniProt O75469); test: Human pregnane X receptor (PXR) small molecule agonists, qHTS assay (AID 1346982); further: nearly all actives have a fitted effect of over 35% in size
Outline: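 Agonist mode qHTS: PXR-Luc HepG2 cells plated 5 hr before DMSO-dissolved compounds were pinned in, cultured 24 hr at 37 C, 5% CO2; ONE-Glo luminescence readout.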

[9] = target: Cytochrome P450 2D6 (Homo sapiens) (UniProt P10635); test: Cytochrome P450 Family 2 Subfamily D Member 6 (CYP2D6) small molecule antagonists: luciferase reporter qHTS assay (AID 1671196); further: nearly all actives have a fitted effect of over 50% in size; further: potency means the concentration at half of the fitted maximal effect
Outline: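 P450-Glo format: CYP2D6 converts a proluciferin substrate to luciferin in an NADPH-driven reaction lasting 1 h at room temperature. Light output, proportional to CYP2D6 activity, reflects interference by test chemicals.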

[10] = target: Cytochrome P450 2C19 (Homo sapiens) (UniProt P33261); test: Cytochrome P450 Family 2 Subfamily C Member 19 (CYP2C19) small molecule antagonists: luciferase reporter qHTS assay (AID 1671197); further: nearly all actives have a fitted effect of over 65% in size; further: potency means the concentration at half of the fitted maximal effect
Outline: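 First, compounds are pinned into enzyme-substrate mix and held 10 min at room temperature. Second, NADPH regeneration solution is added and plates incubate 1 h at 37C. Third, detection reagent is added and luminescence read after 20 min.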

[11] = target: Voltage-gated inwardly rectifying potassium channel KCNH2 (Homo sapiens) (UniProt Q12809); test: Human Ether-a-go-go-Related Gene (hERG) channel small molecule antagonists: fluorescence cell-based qHTS assay (AID 1671200); further: nearly all actives have a fitted effect of over 50% in size; further: potency means the concentration at half of the fitted maximal effect
Outline: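 hERG-U2OS cells plated overnight at 37 C, loaded with FluxOR II dye 1 h at RT in dark; after 10 min, thallium stimulus added. Fluorescence (480/540 nm) read kinetically for 2 min at 1 s intervals.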

[12] = target: Cytochrome P450 3A4 (Homo sapiens) (UniProt P08684); test: Cytochrome P450 Family 3 Subfamily A Member 4 (CYP3A4) small molecule antagonists: luciferase reporter qHTS assay (AID 1671201); further: nearly all actives have a fitted effect of over 50% in size; further: potency means the concentration at half of the fitted maximal effect
Outline: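 P450-Glo CYP3A4 luminescent assay: compounds preincubated 10 min at room temperature with enzyme and proluciferin substrate, NADPH regeneration added, 1 h room-temperature reaction, stopped with luciferin detection reagent; luminescence read after 20 min. Ketoconazole positive control.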

[13] = Caspase-3/7 induction in CHO-K1 cells by small molecules, qHTS cell viability counter screen (AID 1346979); further: nearly all actives have a fitted effect of over 35% in size
Outline: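 Wild-type CHO-K1 cells (1,500/well) treated with compound after 5 h plating; after 16 h at 37C, viability read as CellTiter-Fluor fluorescence following 1 h reagent incubation, in the same wells as the caspase read.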

[14] = target: Cytochrome P450 2C9 (Homo sapiens) (UniProt P11712); test: Cytochrome P450 Family 2 Subfamily C Member 9 (CYP2C9) small molecule antagonists: luciferase reporter qHTS assay (AID 1671198); further: nearly all actives have a fitted effect of over 50% in size; further: potency means the concentration at half of the fitted maximal effect
Outline: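 Enzyme-substrate mix preincubated with compound 10 min at room temperature; reaction started with NADPH regeneration solution, 1 h 37C. Luminescent luciferin product read after 20 min detection reagent.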

[15] = target: Cytochrome P450 1A2 (Homo sapiens) (UniProt P05177); test: Cytochrome P450 Family 1 Subfamily A Member 2 (CYP1A2) small molecule antagonists: luciferase reporter qHTS assay (AID 1671199); further: nearly all actives have a fitted effect of over 50% in size; further: potency means the concentration at half of the fitted maximal effect
Outline: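 Inhibition of CYP1A2 conversion of proluciferin to luciferin, detected by luminescence. Reaction run 1 h at room temperature with NADPH regeneration after brief compound preincubation.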

[16] = target: Thyrotropin-releasing hormone receptor (Homo sapiens) (UniProt P34981); test: qHTS assay to identify small molecule antagonists of the thyrotropin-releasing hormone receptor (TRHR) signaling pathway (AID 1346877; active means well fitted inhibition curve with a large enough effect in the repeat runs, not every such curve was filed as active; further: series mostly up to about 51 µM)
Outline: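 Cells (TRHR-HEK293) are plated and kept 18 h at 37 °C/5% CO2. A calcium-sensitive dye is added for 2 h, compound follows for 5 min at room temperature, and TRH is then given at 1 nM final.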

[17] = target: Nuclear receptor subfamily 1 group I member 2 (Homo sapiens) (UniProt O75469); test: CYP3A4 induction through human pregnane X receptor (PXR) by small molecules, qHTS assay (AID 1346984); further: nearly all actives have a fitted effect of over 40% in size
Outline: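 Steps: seed DPX-2 cells, 5 hr at 37C; pin-transfer compounds; 24 hr at 37C; add Luciferin-IPA (3uM final), 3 hr at 37C; add One-Glo, 30 min RT; read luminescence.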

[18] = target: Nuclear receptor subfamily 1 group I member 2 (Homo sapiens) (UniProt O75469); test: Human pregnane X receptor (PXR) activation by small molecules, qHTS assay (AID 1346985); further: nearly all actives have a fitted effect of over 40% in size
Outline: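 DPX-2 cells (HepG2 co-transfected with a PXR response element and a CYP3A4-promoter luciferase construct) were seeded at 2,000 per well, rested 5 hr at 37C, then exposed to DMSO-dissolved compounds for 24 hr. Activation was read as luciferase luminescence.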

Chain of Cytochrome P450 1A2 (Homo sapiens) (P05177 whole entry, looked up): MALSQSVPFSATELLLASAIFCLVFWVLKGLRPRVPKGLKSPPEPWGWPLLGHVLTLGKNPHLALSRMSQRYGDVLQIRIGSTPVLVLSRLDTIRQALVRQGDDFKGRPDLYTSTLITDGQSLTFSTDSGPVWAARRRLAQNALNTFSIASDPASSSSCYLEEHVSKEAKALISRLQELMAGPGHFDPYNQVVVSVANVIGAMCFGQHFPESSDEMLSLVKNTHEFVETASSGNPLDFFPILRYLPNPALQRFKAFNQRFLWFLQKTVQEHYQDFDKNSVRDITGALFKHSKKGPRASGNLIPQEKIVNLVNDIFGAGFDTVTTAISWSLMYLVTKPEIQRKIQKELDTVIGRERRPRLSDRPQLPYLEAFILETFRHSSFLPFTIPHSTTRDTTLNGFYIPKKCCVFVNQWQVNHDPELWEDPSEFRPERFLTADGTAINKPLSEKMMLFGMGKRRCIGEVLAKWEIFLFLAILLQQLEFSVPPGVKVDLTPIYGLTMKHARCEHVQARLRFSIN
Chain of Voltage-gated inwardly rectifying potassium channel KCNH2 (Homo sapiens) (Q12809 whole entry, looked up): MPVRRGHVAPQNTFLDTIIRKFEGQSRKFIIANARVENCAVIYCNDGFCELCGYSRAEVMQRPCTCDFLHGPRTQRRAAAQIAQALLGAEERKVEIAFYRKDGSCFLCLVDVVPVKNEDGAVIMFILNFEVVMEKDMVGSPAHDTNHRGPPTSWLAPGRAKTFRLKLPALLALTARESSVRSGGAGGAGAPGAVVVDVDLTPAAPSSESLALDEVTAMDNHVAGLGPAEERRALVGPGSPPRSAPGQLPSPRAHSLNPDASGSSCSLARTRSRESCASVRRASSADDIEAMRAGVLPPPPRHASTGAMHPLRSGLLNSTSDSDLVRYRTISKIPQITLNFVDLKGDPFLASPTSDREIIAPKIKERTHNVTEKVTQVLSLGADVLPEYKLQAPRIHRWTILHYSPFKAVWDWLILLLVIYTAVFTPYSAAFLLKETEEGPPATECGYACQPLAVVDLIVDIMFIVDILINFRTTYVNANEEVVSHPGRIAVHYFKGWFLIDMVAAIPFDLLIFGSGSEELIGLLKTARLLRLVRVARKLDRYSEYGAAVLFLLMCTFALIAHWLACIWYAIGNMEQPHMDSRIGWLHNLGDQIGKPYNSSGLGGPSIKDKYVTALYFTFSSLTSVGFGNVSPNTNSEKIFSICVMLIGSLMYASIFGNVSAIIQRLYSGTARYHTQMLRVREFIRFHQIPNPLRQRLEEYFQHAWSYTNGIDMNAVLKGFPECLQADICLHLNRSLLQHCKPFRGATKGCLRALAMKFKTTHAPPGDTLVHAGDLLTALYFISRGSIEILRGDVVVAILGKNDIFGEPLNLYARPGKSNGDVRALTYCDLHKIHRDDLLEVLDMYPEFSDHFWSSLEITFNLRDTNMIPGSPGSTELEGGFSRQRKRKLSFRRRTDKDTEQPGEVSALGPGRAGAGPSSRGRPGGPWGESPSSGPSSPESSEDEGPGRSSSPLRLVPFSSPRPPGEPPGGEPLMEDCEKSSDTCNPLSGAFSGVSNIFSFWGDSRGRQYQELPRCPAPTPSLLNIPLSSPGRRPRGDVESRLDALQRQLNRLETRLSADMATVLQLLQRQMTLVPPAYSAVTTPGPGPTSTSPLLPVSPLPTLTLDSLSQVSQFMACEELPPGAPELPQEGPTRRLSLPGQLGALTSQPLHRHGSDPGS
Chain of Cytochrome P450 2D6 (Homo sapiens) (P10635 whole entry, looked up): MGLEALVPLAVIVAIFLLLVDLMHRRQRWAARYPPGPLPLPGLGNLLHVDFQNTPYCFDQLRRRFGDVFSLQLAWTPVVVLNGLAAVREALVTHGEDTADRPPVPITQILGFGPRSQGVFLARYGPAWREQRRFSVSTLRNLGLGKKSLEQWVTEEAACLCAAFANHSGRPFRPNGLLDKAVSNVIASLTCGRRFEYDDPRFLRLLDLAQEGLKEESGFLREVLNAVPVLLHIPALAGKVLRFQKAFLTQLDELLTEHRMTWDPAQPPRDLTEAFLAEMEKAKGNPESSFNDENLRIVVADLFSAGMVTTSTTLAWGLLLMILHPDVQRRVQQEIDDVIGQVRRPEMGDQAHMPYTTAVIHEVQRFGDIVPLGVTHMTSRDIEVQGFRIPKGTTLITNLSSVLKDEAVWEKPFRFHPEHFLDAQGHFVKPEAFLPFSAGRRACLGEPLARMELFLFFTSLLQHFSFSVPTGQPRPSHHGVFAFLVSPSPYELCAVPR
Chain of Cytochrome P450 2C9 (Homo sapiens) (P11712 whole entry, looked up): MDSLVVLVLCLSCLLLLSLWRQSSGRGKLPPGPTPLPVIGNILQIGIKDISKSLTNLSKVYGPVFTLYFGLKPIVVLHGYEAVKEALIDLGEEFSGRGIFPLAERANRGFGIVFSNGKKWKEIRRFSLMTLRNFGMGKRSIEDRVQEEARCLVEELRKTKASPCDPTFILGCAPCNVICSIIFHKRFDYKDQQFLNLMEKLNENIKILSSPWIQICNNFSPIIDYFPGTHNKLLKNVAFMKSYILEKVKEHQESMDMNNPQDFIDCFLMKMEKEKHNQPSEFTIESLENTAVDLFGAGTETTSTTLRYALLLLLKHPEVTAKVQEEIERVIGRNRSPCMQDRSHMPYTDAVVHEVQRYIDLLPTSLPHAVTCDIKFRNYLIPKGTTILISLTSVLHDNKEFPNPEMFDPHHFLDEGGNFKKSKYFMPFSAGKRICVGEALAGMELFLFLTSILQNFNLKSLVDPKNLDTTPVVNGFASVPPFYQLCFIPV
Chain of Cytochrome P450 3A4 (Homo sapiens) (P08684 whole entry, looked up): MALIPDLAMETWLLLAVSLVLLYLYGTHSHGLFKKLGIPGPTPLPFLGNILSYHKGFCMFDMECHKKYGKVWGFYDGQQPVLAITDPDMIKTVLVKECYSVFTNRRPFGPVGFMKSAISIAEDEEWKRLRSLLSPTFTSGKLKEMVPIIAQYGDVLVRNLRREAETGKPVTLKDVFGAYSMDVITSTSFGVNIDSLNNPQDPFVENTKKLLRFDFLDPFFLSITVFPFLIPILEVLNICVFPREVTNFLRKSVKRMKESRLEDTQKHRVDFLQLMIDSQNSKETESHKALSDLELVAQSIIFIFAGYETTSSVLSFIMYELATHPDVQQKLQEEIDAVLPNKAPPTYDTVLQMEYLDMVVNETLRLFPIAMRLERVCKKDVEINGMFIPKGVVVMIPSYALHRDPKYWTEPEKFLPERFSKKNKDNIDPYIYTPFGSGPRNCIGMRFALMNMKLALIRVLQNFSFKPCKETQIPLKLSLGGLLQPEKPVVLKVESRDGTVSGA
Chain of Cytochrome P450 2C19 (Homo sapiens) (P33261 whole entry, looked up): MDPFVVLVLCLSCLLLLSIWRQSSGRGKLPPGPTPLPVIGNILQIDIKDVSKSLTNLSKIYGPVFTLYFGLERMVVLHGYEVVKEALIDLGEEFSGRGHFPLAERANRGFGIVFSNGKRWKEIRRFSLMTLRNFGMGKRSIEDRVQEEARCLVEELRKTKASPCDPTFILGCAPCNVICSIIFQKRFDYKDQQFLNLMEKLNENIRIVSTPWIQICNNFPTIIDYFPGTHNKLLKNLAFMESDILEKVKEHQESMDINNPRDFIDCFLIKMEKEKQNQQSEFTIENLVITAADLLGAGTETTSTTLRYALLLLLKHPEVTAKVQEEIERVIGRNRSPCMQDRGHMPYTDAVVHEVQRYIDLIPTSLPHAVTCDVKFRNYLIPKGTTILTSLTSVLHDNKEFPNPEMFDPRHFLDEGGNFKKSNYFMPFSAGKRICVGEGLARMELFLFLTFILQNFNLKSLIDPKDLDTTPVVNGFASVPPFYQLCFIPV
Chain of Thyrotropin-releasing hormone receptor (Homo sapiens) (P34981 whole entry, looked up): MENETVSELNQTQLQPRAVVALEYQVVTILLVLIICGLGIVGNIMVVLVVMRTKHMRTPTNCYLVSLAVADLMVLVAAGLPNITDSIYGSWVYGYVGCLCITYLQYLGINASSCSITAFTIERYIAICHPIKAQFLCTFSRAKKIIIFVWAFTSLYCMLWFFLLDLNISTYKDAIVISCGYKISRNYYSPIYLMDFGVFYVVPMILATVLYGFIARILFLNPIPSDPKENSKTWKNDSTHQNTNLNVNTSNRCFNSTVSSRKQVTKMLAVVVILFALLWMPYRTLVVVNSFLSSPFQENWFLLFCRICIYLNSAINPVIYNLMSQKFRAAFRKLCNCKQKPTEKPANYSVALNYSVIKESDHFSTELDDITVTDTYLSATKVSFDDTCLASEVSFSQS
Chain of Nuclear receptor subfamily 1 group I member 2 (Homo sapiens) (O75469 whole entry, looked up): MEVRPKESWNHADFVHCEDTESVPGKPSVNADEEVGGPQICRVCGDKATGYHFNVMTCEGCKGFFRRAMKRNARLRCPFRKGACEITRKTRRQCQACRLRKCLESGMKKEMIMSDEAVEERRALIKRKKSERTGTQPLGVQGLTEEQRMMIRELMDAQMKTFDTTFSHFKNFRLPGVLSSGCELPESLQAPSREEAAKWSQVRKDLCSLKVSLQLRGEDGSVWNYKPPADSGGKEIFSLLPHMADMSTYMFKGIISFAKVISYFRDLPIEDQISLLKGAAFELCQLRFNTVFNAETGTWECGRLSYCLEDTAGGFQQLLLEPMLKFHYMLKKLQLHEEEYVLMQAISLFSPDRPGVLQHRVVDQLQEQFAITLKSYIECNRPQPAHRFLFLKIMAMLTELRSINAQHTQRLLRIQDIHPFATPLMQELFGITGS

| SMILES | outcome [1] | outcome [2] | Potency [3] | outcome [4] | outcome [5] | outcome [6] | outcome [7] | Potency [8] | Potency [9] | Potency [10] | Potency [11] | Potency [12] | Potency [13] | Potency [14] | Potency [15] | outcome [16] | outcome [17] | outcome [18] |
| --- | --- | --- | --- | --- | --- | --- | --- | --- | --- | --- | --- | --- | --- | --- | --- | --- | --- | --- |
| CC12CCCC=C1C(=O)OC2=O (stereo not given) | inactive | inactive | inactive | inactive | inactive | inactive | inactive | inactive | inactive | inactive | inactive | inactive |  |  |  |  |  |  |
| Nc1cc(S(=O)(=O)O)ccc1O | inactive | inactive | inactive | inactive | inactive | inactive | inactive | inactive |  |  | inactive | inactive | inactive | inactive | inactive |  |  |  |
| C[C@@H]1CCC[C@H](C)N1CCCC(O)(c1ccccc1)c1ccccn1 (stereo not given in full) | inactive | inactive | inactive | inactive | inactive | inactive | inactive | inactive | 0.692 µM (active) | inactive | 8.49 µM (active) |  |  | inactive | inactive |  |  |  |
| COC(=O)N/N=C/c1c[n+]([O-])c2ccccc2[n+]1[O-] | inactive | inactive |  | inactive | inactive | inactive | inactive | inactive |  | inactive | inactive | inactive | inactive |  | inactive | inactive | inactive | inactive |
| COC(=O)c1ccc(NC(C)=O)cc1OC | inactive | inactive | inactive | inactive | inactive | inactive | inactive | inactive | inactive |  | inactive | inactive |  |  | 11.5 µM (active) |  |  |  |
| CCNC(=O)C(C)OC(=O)Nc1ccccc1 (stereo not given) | inactive | inactive | inactive | inactive | inactive | inactive | inactive | inactive | inactive | 79.6 µM (active) | inactive | inactive |  | 35.6 µM (active) | 35.6 µM (active) |  |  |  |
| Cc1ccc(O)c(C(=O)c2ccccc2)c1 | inactive | inactive | inactive | inactive | inactive | inactive | inactive |  | 11.4 µM (active) | 1.01 µM (active) |  | 32 µM (active) | inactive | 5.69 µM (active) | 1.43 µM (active) |  |  |  |
| CCN(CC)CC(=O)Oc1ccc(NC(C)=O)cc1 | inactive | inactive | inactive | inactive | inactive | inactive | inactive | inactive | inactive | inactive | inactive | inactive |  | inactive | inactive |  |  |  |
| C=CC(C)(CCC=C(C)C)OC(=O)C(C)C (stereo not given) | inactive | inactive | inactive | inactive | inactive | inactive | inactive | inactive | inactive | 71 µM (active) | inactive | 63.3 µM (active) | inactive | 39.9 µM (active) | inactive |  |  |  |
| CC1(C)S[C@@H]2[C@H](NC(=O)Cc3ccccc3)C(=O)N2[C@H]1C(=O)O (tested in a mixture with another compound) | inactive | inactive | inactive | inactive | inactive | inactive | inactive |  |  |  | inactive |  | inactive |  |  |  |  |  |
| NS(=O)(=O)c1cc2c(cc1C(F)(F)F)NCNS2(=O)=O | inactive | inactive | inactive | inactive | inactive | inactive | inactive | inactive | inactive |  | inactive |  |  | inactive | inactive |  | inactive | inactive |
| CN(C)CCC[C@@]1(c2ccc(F)cc2)OCc2cc(C#N)ccc21 | inactive | inactive | inactive |  |  | inactive | inactive | inactive |  | inactive |  | inactive | inactive | inactive | inactive |  | inactive | inactive |
| C=C(C)C(=O)OCCOC1CC2CC1C1C=CCC21 (stereo not given) | inactive | inactive | inactive | inactive | inactive | inactive | inactive |  | inactive | 30.3 µM (active) |  | inactive | inactive | 42.9 µM (active) | 42.9 µM (active) |  |  |  |
